Screens: PubChem, National Center for Advancing Translational Sciences (NCATS)
Hits are enriched below; roughly 22% of the tested compounds scored in any of these assays.
Cycloheximide cs: affects cycloheximide protein synthesis inhibition readout, counter-screen | cell reporter, cycloheximide protein synthesis inhibition counterscreen | max response, % | 12% of 300,000 active | AID 2314; in the data active = max response mostly above about 13%, no sharp cut-off; inactive = mostly below about 14%; note: read at 38.3 µM for the half of the compounds with a filed dose; 0% is about no effect
Shiga inhibitor: inhibitors of Shiga toxin in Vero cells; Vero cells, Shiga toxin protein synthesis inhibition reporter; inhibition, % at 38.7 µM; 9.2% of 290,000 active; AID 2315; in the data active = inhibition mostly above about 28%, no sharp cut-off; inactive = mostly below about 43%; note: 0% is about no effect
Pf growth 96h: P. falciparum growth inhibition at 96 hours; Potency, µM (top dose mostly 28.7 µM), for inactives: top-dose activity change, negative = inhibition, usual class: inhibitors; 6.9% of 320,000 active; P. falciparum luciferase reporter growth, 96 h; note: potency is the fitted concentration of half-maximal effect; % is set by controls: 0 for no effect and ±100 for the full control effect
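Parasite growth measured via integrated firefly luciferase reporter in P. falciparum. Infected erythrocytes at 2% hematocrit, 0.05% parasitemia final were treated 96 hours at 37 C under 5% CO2, and luminescence was read.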
LmPK inhibitor: blocks Leishmania mexicana pyruvate kinase activity. Q27686. AID 1721. 0.37% of 290,000 active. Potency, µM (titrated, usually from 57.5 µM), without a hit: at the top dose activity change, negative = inhibition, hits mostly inhibitors. purified LmPK, Kinase-Glo ATP luminescence, 1 h; note: potency is the fitted concentration of half-maximal effect; % is set by controls: 0 for no effect and ±100 for the full control effect
Target sequence (Q27686 whole entry, looked up): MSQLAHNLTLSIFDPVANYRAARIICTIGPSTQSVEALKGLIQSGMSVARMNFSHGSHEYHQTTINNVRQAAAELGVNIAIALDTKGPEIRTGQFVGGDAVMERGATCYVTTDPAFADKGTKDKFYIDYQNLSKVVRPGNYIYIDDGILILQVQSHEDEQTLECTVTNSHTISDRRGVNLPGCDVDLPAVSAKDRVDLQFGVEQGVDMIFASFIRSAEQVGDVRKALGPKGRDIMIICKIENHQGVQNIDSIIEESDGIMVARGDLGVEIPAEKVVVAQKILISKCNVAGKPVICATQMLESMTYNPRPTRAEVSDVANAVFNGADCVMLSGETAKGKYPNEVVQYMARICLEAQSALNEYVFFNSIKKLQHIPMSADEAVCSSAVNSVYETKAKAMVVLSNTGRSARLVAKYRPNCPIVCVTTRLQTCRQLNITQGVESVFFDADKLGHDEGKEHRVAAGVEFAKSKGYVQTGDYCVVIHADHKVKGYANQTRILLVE
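Kinase-Glo luminescence read after 1 h RT reaction of 0.1 nM LmPK with 0.5 mM PEP and 0.1 mM ADP. Activity scaled between uninhibited and enzyme-free controls.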
Pf growth 48h: P. falciparum growth inhibition at 48 hours (one generation); P. falciparum luciferase growth in erythrocytes, 48 h; Potency, µM (top dose mostly 28.7 µM), inactives show at the highest dose activity change, negative = inhibition, usual class: inhibitors; 5.9% of 310,000 active; AID 504832; note: potency is the fitted concentration of half-maximal effect; % is set by controls: 0 for no effect and ±100 for the full control effect
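First compound was added to culture medium, then infected red cells at 0.1% parasitemia and 2% hematocrit (final). After incubation at 37 C under 5% CO2, luciferase detection reagent was dispensed and light output recorded.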
The depositor's hits bear a star; ? = inconclusive; · = no result given; + = active, no number; [ ] = remark or other dose. Unless noted, calls come from the whole dose curve; as a rule, active = well fitted inhibition curve with a large enough effect; inconclusive = small, poorly fitted or top-dose-only effect, or another doubt; inactive = no such curve, though single readings can be large or run the other way.

SMILES | Cycloheximide cs | Shiga inhibitor | Pf growth 96h | LmPK inhibitor | Pf growth 48h
O=c1c2c3c(sc2n(CCN2CCCC2)c(=O)n1Cc1ccco1)CCCCC3 | 5 | -21 | 4% | 5% | ?
CCOC(=O)c1cccc(-n2c(C)nc3ccccc3c2=O)c1 | -6 | -18 | 9.3µM* | 10% | 18%
CC(=O)Nc1c(Nc2ccccc2)c2ccccc2oc1=O | -2 | -6 | ? | -7% | 16%
COc1cccc(/C=C/C(=O)NNC(=O)c2ccncc2)c1 | · | · | 3% | · | -15%
CCOC(=O)c1ccc(NC(=O)Nc2cc(C)on2)cc1 | 32* | 39* | · | -6% | ?
CC(C)Cc1cc(C(=O)Nc2ccc(Br)cc2)no1 | 36* | 69 | 149% | -5% | 110%
O=C(NCCC1CCCCN1S(=O)(=O)c1ccccc1)C(=O)NCc1ccncc1 (configuration not stated) | · | · | ? | · | 0%
Cc1ccc(C)c(C(=O)CCC(=O)N2CCN(c3ncccn3)CC2)c1 | 36* | 38* | ? | -3% | ?
Cc1sc(NC(=O)/C=C/c2ccco2)c(C(=O)OC(C)C)c1C | -1 | -3 | 7% | -3% | 24%
CC(c1ccncn1)N(C)C(=O)c1ccc2oc(Cc3ccccc3)nc2c1 (configuration not stated) | 34* | 50* | -16% | 0% | -5%
O=C1/C(=C/c2ccc3c(c2)OCO3)Oc2cc(OCC(=O)N3CCC[C@H]3C(=O)O)ccc21 | 8.2* | 23 | -22% | -1% | 34%
CCOc1ccccc1NS(=O)(=O)c1cccs1 | -3 | 1 | · | 2% | 10%
CCCN(Cc1ccccc1)C(=S)Nc1cccc(C)c1C | 1 | -6 | ? | 1% | 4%
CC(Sc1nnc(-c2cccs2)n1Cc1ccccc1)C(=O)NCc1ccc2c(c1)OCO2 (configuration not stated) | -3 | -21 | 8.3µM* | 18% | ·
Cc1ccc(OCCC(=O)OCc2csc(CC(=O)Nc3ccccc3C)n2)cc1 | -1 | -3 | -21% | 3% | -24%
Cn1c(C(=O)OCC(=O)NCc2ccc(F)cc2)cc2occc21 | · | · | 25% | · | 2%
Cc1cccc(CNC(=O)c2ccccc2N)c1 | 20* | 33 | · | 2% | 12%
CCCc1nc2ccccc2[nH]1 | -2 | 23 | ? | -5% | ·
COc1cc(OC)cc(-c2cc3nc(C)cc(N4CCN(C(=O)c5ccco5)CC4)n3n2)c1 | -4 | -20 | 1.9µM* | 1% | ·
C=CCNC(=O)c1ccc(-c2nc(-c3ccccc3)cs2)cc1 | 33* | 51* | ? | -4% | -91%
O=c1cc(CSc2ccc(Cl)cc2)[nH]c2[nH]n(-c3ccccc3)c(=O)c12 | 1 | 22 | 15% | 0% | 4%
COc1cc(OC)cc(C(=O)N[C@H](C(=O)Nc2ccc3c(c2)OCO3)C(C)C)c1 | 12 | -18 | -16% | -5% | -15%
c1ccc2c(c1)[nH]c1c3ccccc3sc21 | 41* | 72* | 101% | 4% | 67%
Cc1ccc(S(=O)(=O)N2CCCC2CNC(=O)C(=O)NC2CCCC2)cc1 (configuration not stated) | · | · | ? | · | -11%
CC(C)C(=O)NC(C)C(c1cccs1)N1CCN(c2ccccc2)CC1 (configuration not stated) | -1 | -4 | ? | 0% | ?
SMILES | Cycloheximide cs | Shiga inhibitor | Pf growth 96h | LmPK inhibitor | Pf growth 48h
COc1cc(O)c(C(CCN2CCCC(C)C2)c2cc(OC)c(OC)c(OC)c2)c(OC)c1 (configuration not stated) | -7 | -9 | 0.52µM* | -1% | 1.3µM*
COc1ccc(-c2cc(C(=O)NN)[nH]n2)cc1 | 22* | + | 32% | -4% | 65%
COc1cccc(C(=O)Nc2ccc(C(F)(F)F)n(C)c2=O)c1 | 35* | 50* | 244% | ? | 300%
CCC(=O)Nc1cc(NC(=O)CSc2ncc(-c3ccc(F)cc3)n2Cc2ccco2)ccc1C | 27* | 76* | 22% | -1% | 34%
COc1cc(/C=N/NC(=O)COc2ccccc2[N+](=O)[O-])ccc1OC(=O)c1ccco1 | 11 | -9 | ? | 4% | 66%
CCOC(=O)c1ccc2[nH]c3c(c2c1)CCCCC3=O | 15* | 50* | -11%[5.75 µM] | 0% | ?
CCOC(=O)C1(Cc2cccc(OC)c2)CCN(C2CCOCC2)CC1 | 33* | 82* | ? | 2% | 23%
COc1cc(NC(=O)Cc2c(C(=O)O)n(C)c3ccccc23)cc(OC)c1OC | -1 | -8 | -21% | -1% | 13%
Nc1cc(C(=O)OCC(=O)N2CCCC2)ccc1Cl | 31* | 50* | · | -10% | 67%
O=C(Nc1nccs1)c1ccc(NC(=O)c2ccco2)cc1 | 47* | 86* | ? | -1% | 148%
O=C(c1cc(C2CC2)on1)N1CCCC(N2CCN(c3ccc(F)cc3)CC2)C1 (configuration not stated) | 11 | 4 | -1% | 5% | ?
Cc1ccc(NC(=O)C(=O)NCCOc2ccccc2Cl)cc1 | -1 | 9 | -31% | 3% | 9%
Cc1cc(Cl)ccc1OCC(=O)N1C(C)CCCC1C (configuration not stated) | 20* | 73* | 111% | -4% | 14%
COC(=O)c1nc(Cl)c(Cl)c(N)c1Cl | 3 | -7 | 25% | -1% | 10µM*
COc1cccc(OC)c1NC(=O)C1CCCN1C(=O)Nc1ccccc1F (configuration not stated) | 3 | -10 | 53% | -5% | 11%
COc1ccc(C2/C=C\CN(C(=O)OCc3ccccc3)CC(=O)N2Cc2ccc(F)cc2)cc1 (configuration not stated) | -1 | 2 | ? | -2% | ?
Cc1cccc(N(C(=O)c2ccco2)C(C(=O)NC2CCCC2)c2ccco2)c1C (configuration not stated) | -2 | -10 | -60% | 8% | ?
Cc1cc(C)n(-c2nc(N(c3ccccc3)c3ccccc3)nc(-n3nc(C)cc3C)n2)n1 | -1 | 23 | ? | 3% | 2.6µM*
COc1ccc(C(=O)N/N=C(\C)Cn2nc([N+](=O)[O-])cc2C)cc1 | 16 | 58* | -21% | -9% | 5%
Cc1nnc(SCC(=O)NCc2ccccc2F)c2nn(-c3ccc(Cl)cc3)c(C)c12 | -13 | -1 | · | · | ·
